Laboratory results: PubChem BioAssay AID1159580 (chemical genetic matrix, 2015)
Where “and” joins values, the source holds several entries; their conditions need not be identical. Equal values may be shown once. Among all 5,500 compounds or so, about 2,000 (36%) were called active. Roughly 18% stayed inconclusive and do not appear here. Rule as the data show it: active = normalized growth mostly below about 0.91 (no sharp cut-off); inconclusive = no clear call, values can overlap the other calls; inactive = mostly above about 0.92. This is one part of the list.

Experiment: chemical genetic growth profiling, strain panel (AID 1159580);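 also: tested at 20 µM; growth read once vehicle control cultures reached saturation at 30 °C; 1 = growth at the plate median or of vehicle wells; lower values mean less growth of the strain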
Details: S. cerevisiae deletion strains, growth OD

Measured: normalized growth

Cc1ccccc1OCC(O)CO (centres undefined)
inactive: locus YAL013W, strain DEP1, active compounds read low 1.02 | locus YAL021C, strain ccr4, active compounds read low 0.971 | locus YAL026C, strain drs2, active compounds read low 0.974 | locus YAL030W, strain snc1, active compounds read low 0.967 | locus YBL061C, strain skt5, active compounds read low 0.962 | locus YBR009C, strain hhf1, active compounds read low 0.985 | locus YBR021W, strain FUR4, active compounds read low 1.03 | locus YBR023C, strain chs3, active compounds read low 0.964 | locus YBR171W, strain sec66, active compounds read low 0.973 | locus YBR229C, strain ROT2, active compounds read low 1.02 | locus YBR231C, strain swc5, active compounds read low 0.98 | locus YBR279W, strain paf1, active compounds read low 0.974 | locus YCL011C, strain gbp2, active compounds read low 0.971 | locus YCL016C, strain dcc1, active compounds read low 0.967 | locus YCL029C, strain bik1, active compounds read low 0.998 | locus YCL061C, strain MRC1, active compounds read low 0.993 | locus YCL069W, strain vba3, active compounds read low 0.981 | locus YCR088W, strain abp1, active compounds read low 0.969 | locus YDL005C, strain med2, active compounds read low 0.976 | locus YDL035C, strain GPR1, active compounds read low 1.03 | locus YDL040C, strain nat1, active compounds read low 0.967 | locus YDL074C, strain BRE1, active compounds read low 1.05 | locus YDL101C, strain DUN1, active compounds read low 1.03 | locus YDL134C, strain PPH21, active compounds read low 1.04 | locus YDL185W, strain tfp1, active compounds read low 0.99 | locus YDL192W, strain arf1, active compounds read low 0.991 | locus YDR001C, strain nth1, active compounds read low 0.983 | locus YDR069C, strain doa4, active compounds read low 0.966 | locus YDR101C, strain arx1, active compounds read low 1 | locus YDR137W, strain rgp1, active compounds read low 0.997 | locus YDR159W, strain sac3, active compounds read low 0.977 | locus YDR162C, strain NBP2, active compounds read low 1.02 | locus YDR195W, strain ref2 0.957 | locus YDR297W, strain sur2, active compounds read low 0.978 | locus YDR318W, strain mcm21, active compounds read low 1.01 | locus YDR334W, strain swr1, active compounds read low 0.964 | locus YDR335W, strain msn5, active compounds read low 0.988 | locus YDR388W, active compounds read low 0.987 | locus YDR392W, strain spt3, active compounds read low 0.981 | locus YDR502C, strain sam2, active compounds read low 0.99 | locus YEL003W, strain gim4, active compounds read low 0.97 | locus YEL037C, strain rad23, active compounds read low 0.969 | locus YEL061C, strain CIN8 (second series), active compounds read low 0.968 | locus YEL061C, strain CIN8, active compounds read low 1.01 | locus YER015W, strain faa2, active compounds read low 0.976 | locus YER016W, strain bim1, active compounds read low 0.988 | locus YER110C, active compounds read low 0.99 | locus YER111C, strain swi4, active compounds read low 0.97 | locus YER155C, strain BEM2 (second series), active compounds read low 0.969 | locus YER155C, strain BEM2, active compounds read low 1.01 | locus YER167W, strain BCK2, active compounds read low 1.01 | locus YFR010W, strain ubp6, active compounds read low 0.972 | locus YGL078C, strain dbp3, active compounds read low 1 | locus YGL086W, strain mad1, active compounds read low 1.01 | locus YGL167C, strain pmr1, active compounds read low 0.969 | locus YGL173C, strain kem1, active compounds read low 0.969 | locus YGL227W, strain vid30, active compounds read low 0.976 | locus YGL240W, strain doc1, active compounds read low 0.971 | locus YGL248W, strain PDE1, active compounds read low 1.03 | locus YGL253W, strain hxk2, active compounds read low 0.971 | locus YGR135W, strain pre9, active compounds read low 0.99 | locus YGR229C, strain SMI1, active compounds read low 1.03 | locus YGR252W, strain gcn5, active compounds read low 0.989 | locus YHR013C, strain ard1, active compounds read low 0.965 | locus YHR027C, strain rpn1, active compounds read low 0.969 | locus YHR030C, strain SLT2, active compounds read low 1.01 and 0.978 | locus YHR079C, strain IRE1 (second series), active compounds read low 0.992 | locus YHR079C, strain IRE1, active compounds read low 0.973 | locus YHR094C, strain hxt1, active compounds read low 0.986 | locus YHR129C, strain ARP1, active compounds read low 1.02 | locus YHR142W, strain chs7, active compounds read low 0.964 | locus YHR200W, strain rpn10, active compounds read low 1 | locus YIL066C, strain RNR3, active compounds read low 1.04 | locus YIL073C, strain SPO22, active compounds read low 1.08 | locus YIL125W, strain kgd1, active compounds read low 0.99 | locus YIR030C, strain dcg1, active compounds read low 0.989 | locus YJL092W, strain hpr5, active compounds read low 0.99 | locus YJL095W, strain BCK1 (second series), active compounds read low 0.977 | locus YJL095W, strain BCK1, active compounds read low 1.05 and 0.98 | locus YJL115W, strain asf1, active compounds read low 0.977 | locus YJL129C, strain trk1, active compounds read low 0.971 | locus YJL134W, strain LCB3, active compounds read low 1.01 | locus YJL154C, strain vps35, active compounds read low 0.973 | locus YJL164C, strain tpk1, active compounds read low 0.969 | locus YJL166W, strain qcr8, active compounds read low 0.978 | locus YJL168C, strain set2, active compounds read low 0.991 | locus YJL187C, strain SWE1 (second series), active compounds read low 1.03 | locus YJL187C, strain SWE1, active compounds read low 0.979 | locus YJR043C, strain POL32, active compounds read low 1.02
